Data published in ChEMBL document CHEMBL4513216, “Probing the Open Global Health Chemical Diversity Library for Multistage-Active Starting Points for Next-Generation Antimalarials” (ACS Infect Dis, 2020).
About 2,100 (3.2%) of roughly 65,000 compounds showed an effect of 50% or more. The median lay at about -52%. The list comes from a sample in which strong results are over-represented; it also holds similar structures and randomly drawn compounds.

These compounds were tested on Plasmodium falciparum (assay: Screen against P. falciparum Asexual Blood Stage (ABS), at 5uM). Details: tested at 5 uM.
Type: functional, Dd2

Row | SMILES | INHIBITION [%]
1 | COc1ccccc1C1CNCCN1C(C)=O (configuration not stated) | -43.1
2 | Cc1ccc(CC(=O)N2CCOCC2c2c(C)n[nH]c2C)cc1 (configuration not stated) | -37.5
3 | Cc1cccc(C(C(=O)N(C)Cc2ccon2)N(C)C)c1 (configuration not stated) | -2.4
4 | CCc1nnc(Nc2cccc(C3CCN(S(=O)(=O)N(C)C)CC3)n2)s1 | 7.99
5 | Clc1cc(Cl)cc(OCCN2CCC(n3cncn3)CC2)c1 | 33.8
6 | CCOc1cccc(C(=O)Nc2ccncc2)c1 | -39.7
7 | O=C(NC1CCNC1)C1(N2CCCCC2)Cc2ccccc2C1 (configuration not stated) | 33.8
8 | O=C(c1ccsc1)N1CCc2ncc(Cn3cncn3)n2CC1 | -17.9
9 | Cc1cnc(CNC2CCc3nc(C(C)C)nn3C2)cn1 (configuration not stated) | -20.3
10 | O=c1cc(C2CCNCC2)nc(Cc2cccc(Cl)c2)[nH]1 | -25.9
11 | O=c1ccc(-c2cccs2)nn1CN1CCN(c2ccccn2)CC1 | -115
12 | Cc1cc(Oc2ccccc2)nc(C2CCCCN2)n1 (configuration not stated) | -17.4
13 | N#Cc1ccc(C(=O)N2CCn3cc(CN4CCCCC4)nc3C2)cc1 | -96.9
14 | Cc1cc(-c2cnc(N3CCN(C)CC3)nc2C(C)C)on1 | 52.5
15 | Cn1nc(CN2CCCN(C3CCCC3)CC2)c2c(Cl)cccc21 | 68.9
16 | c1ccc(Cc2nc(CNC3CCC4(CCNCC4)CC3)no2)cc1 | 39.2

Row | SMILES | INHIBITION [%]
17 | Cc1cccc(C(=O)NC(CN2CCCC2=O)c2ccccc2)n1 (configuration not stated) | -161
18 | Nc1ncc(-c2ccc(F)cc2)c(C2CCCNC2)n1 (configuration not stated) | 50.3
19 | O=C(c1ccc(=O)[nH]n1)N1CCCC1C1CCCC1 (configuration not stated) | -148
20 | CC(C)c1ccc(CN2CCC(CNS(=O)(=O)C3CC3)C2)cc1 (configuration not stated) | 59.4
21 | NC(=O)CN1CCC(c2cncc(-c3cccc(Cl)c3)n2)CC1 | 67.6
22 | COc1ccc(CN2C[C@H]3CN(Cc4ccncc4)C(=O)[C@H]3C2)cc1 | -22.1
23 | Cc1nc(CN2CCCC23CCN(c2nc4ccccc4s2)CC3)co1 | 9.68
24 | Cn1c(=O)c2sccc2n(CC(=O)Nc2cccc(Cl)c2)c1=O | 59.4
25 | CCNC(=O)CCC(=O)NC(Cc1ccccc1)c1sccc1C (configuration not stated) | -32.2
26 | CCC1=NN2C(=N)C(=Cc3cccn3-c3ccc(Br)cc3)C(=O)N=C2S1 | -87.5
27 | O=C(O)CC(NC(=O)c1ccccc1OC(F)F)c1cccs1 (configuration not stated) | -127
28 | Cc1nc[nH]c1-c1nccn1CCN1CCOC1=O | -38.9
29 | Cn1ccnc1CN1CCN(CCOc2cccc(C#N)c2)CC1 | -53.6
30 | CN1CCC(Cc2cncc(-c3ccccc3C(=O)O)n2)C1 (configuration not stated) | -92
31 | CC(C)c1ncc(Cl)c(C(=O)N2CCN(C3CCCC3)CC2)n1 | -16.7
32 | CNS(=O)(=O)c1cccc(C(C)NCc2ccc(F)cc2F)c1 (configuration not stated) | -3.64
